Assay results as given in PubChem BioAssay (NCI).
The panel holds about 83,000 compounds, 20% with a hit somewhere; the sample as a whole holds those more often.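 48-hour exposure, single concentration, 96-well plates; percent growth endpoint where 0 means no net growth. Active: below 10.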 Activity calls are given as the source filed them.

Each compound was assayed on LOX IMVI melanoma (assay: NCI-60 one-dose screen, 48 h (100 = growth as untreated, 0 = no growth, -100 = all killed)). Conditions: 10 µM unless noted.
Method: Growth inhibition of the LOX IMVI human tumor cell line is measured as a screen for anti-cancer activity. Cells are grown in 96 well plates and exposed to the test compound for 48 hours. Compounds are tested at a single concentration, which is 10^-5 M for most compounds. The reported endpoint is percent growth (GI% or GIPRCNT), where numbers from 0 - 100% represent growth inhibition, and numbers from -100% - 0 represent cell death. For example, a value of 40 represents 60% growth inhibition. A value of 0 means no net growth occurred over the course of the experiment. A value of -40 indicates 40% of cells at the beginning of the experiment died by the end of the experiment. A value of -100 means all cells are dead at the end of the experiment.
NCI-60 Human Tumor Cell Lines Screen was performed using the standard one-dose NCI protocol, which is described in more detail at https://dtp.cancer.gov/discovery_development/nci-60/default.htm.
Compounds with GIPRCNT values below 10 were considered active. Activity score was based on GIPRCNT using the following formula: […]
Score is 0 for GIPRCNT values of 100 or above, 50 for GIPRCNT values of 0, and 100 for GIPRCNT values of -100.

SMILES | growth
CCC(c1ccc(OC)cc1)C(CC)c1ccc(OCC[N+](C)(C)C)cc1 (stereo not given) | 42.9% (inactive)
COC1=CC(c2ccc[nH]2)=N/C1=C\c1[nH]c(C)c(C(=O)CCCCC(=O)Nc2ccccc2)c1C | -71.8% (active)
O=C(CSc1nc(-c2ccc(Cl)cc2)cn1-c1ccc(Cl)cc1)c1ccc(Br)cc1 | 73.4% (inactive)
Clc1ccc2c(c1)NC1(CCSc3ccccc31)n1nccc1-2 (stereo not given) | 92.3% (inactive)
COc1ccc(-c2nnc(COc3ccc(NS(=O)(=O)c4ccc(OC)cc4)cc3F)o2)cc1 | 86.3% (inactive)
N#Cc1ccc(NC(=O)c2ccc3cccnc3c2O)cc1 | 21.9% (inactive)
O=C1Nc2cc(Cl)ccc2/C1=C/c1ccc(N2CCOCC2)s1 | 106% (inactive)
COc1ccc(C(=O)/C=C/c2ccc(/C=C/c3cc(OC)c(OC)c(OC)c3)cc2)cc1 | 24.7% (inactive)
CC(C)N(Cc1ccc(CN(C(=O)CCl)C(C)C)cc1)C(=O)CCl | -61.2% (active)
Clc1nc(Cl)c2ncn(C/C=C/Cn3cnc4c(Cl)nc(Cl)nc43)c2n1 | 38.8% (inactive)
Cc1cccc2cc(/C=C/C(=O)/C=C/c3ccc(Cl)cc3)c(=O)[nH]c12 | 4.24% (active)
O=C1Nc2ccc(Br)cc2C1=N/C=c1\[nH]c(=O)/c(=C/c2ccc(Cl)cc2)s1 | 103% (inactive)
Nc1ccccc1C#C/C=C\C#Cc1cccc(O)c1 | 45.8% (inactive)
O=S(=O)(NCCCNc1cc(-c2cn(-c3ccccc3)nc2-c2cccc(O)c2)ccn1)c1ccc(Br)cc1 | -29.5% (active)
COc1ccc(S(=O)(=O)Nc2cc(/C=C\c3cc(OC)c(OC)c(OC)c3)cc(OC)c2OC)cc1OC | 48.2% (inactive)
CCN(C(=O)c1cc2ncccc2[nH]1)[C@H]1CCC[C@@H](NCc2cccc(F)c2)C1 | 94.8% (inactive)
CCc1c(C(=O)Nc2ccc3ccccc3c2)[nH]c(C)c1C(C)=O | 96.3% (inactive)
COc1cc(-n2nc(C(=O)Nc3ccc(C(=O)O)cc3)nc2-c2ccccc2)cc(OC)c1OC | 101% (inactive)
CN(C)c1ccc(C2CC(c3ccccc3)=NN2/C=C2\SC(=O)NC2=O)cc1 (stereo not given) | 74.3% (inactive)
CCN(CC)CCCNc1nc(C)cc(Nc2ccc3nc(C)cc(N)c3c2)n1 | 95.6% (inactive)

SMILES | growth
COc1ccc(-c2nc3sccn3c2-c2ccnc(NCCCNS(=O)(=O)c3ccc(C)cc3)n2)cc1 | 11% (inactive)
COc1ccc(OC)c(NC(=O)c2cc(S(=O)(=O)N3CCc4ccccc43)ccc2OC)c1 | 94.7% (inactive)
Cc1cc(Nc2nc(C(=O)Nc3ccccc3)nc3ccccc23)n[nH]1 | 54% (inactive)
COc1ccc(/C=c2\sc3n(c2=O)C2C(NN=3)N(C)C(=O)N2C)cc1 (stereo not given) | 44.3% (inactive)
COc1cc(OC)c(C(=O)/C=C/c2cccc(C(F)(F)F)c2)c(OC)c1 | -16.7% (active)
CC[C@]1(O)C[C@@H]2CN(Cc3c([nH]c4ccccc34)[C@@](C(=O)OC)(c3cc4c(cc3OC)N(C)[C@H]3[C@@](O)(C(=O)OC)[C@H](OC(C)=O)[C@]5(CC)[C@@H]6C[C@@H]6CN6CC[C@]43[C@@H]65)C2)C1 | 19.1% (inactive)
COc1ccc(/C(=N\O)c2cc(OC)c(OC)c(OC)c2)c(OC)c1N | 42.5% (inactive)
COC(=O)c1ccc2nc(-c3cc4ccccc4n3C)n(CCCCOc3cc4c(cc3OC)C(=O)N3CCC[C@H]3C=N4)c2c1 | -54.7% (active)
COc1ccc2c(c1)NC(=O)CN2c1nc(NC2CC2)nc2ccccc12 | 34.9% (inactive)
Cc1nn(-c2ccc(Cl)cc2)c(=O)n1CCOc1ccccc1Cl | 90.1% (inactive)
Cc1ccnc2nc(C(=O)OCC(=O)Nc3ccc(-c4ccccc4)cc3)nn12 | 99% (inactive)
CC(=O)OCC1OC(OCC2OC(OC(C)=O)C(OC(C)=O)C(OC(C)=O)C2OC(C)=O)C(OC(C)=O)C(OC(C)=O)C1OC(C)=O (stereo not given) | 95.7% (inactive)
CN(C)c1nc(N)c(N=O)c(N)n1 | 99.1% (inactive)
COc1cc2nc(N3CCC[C@@H](NC4=CC(=O)c5ccccc5C4=O)C3)nc(N)c2cc1OC | -65.3% (active)
O=C(NNC(=S)Nc1ccccc1)c1ccccn1 | 25.9% (inactive)
C=CCOc1cccc(/C=C/C(=O)c2sc(Nc3cccnc3)nc2C)c1 | 32.9% (inactive)
CC(=O)n1cc([C@H]2CC[C@H](c3cn(C(C)=O)c4ccccc34)c3c2[nH]c2ccccc32)c2ccccc21 | 79.5% (inactive)
COc1ccc(C(=O)/C=C/c2cc(C(=O)c3cc(OC)c(OC)c(OC)c3)ccc2OC)cc1 | 27.4% (inactive)
CCN1C(=O)N(CC)C2Nn3c(s/c(=C\c4cccc(F)c4)c3=O)=NC21 (stereo not given) | 69.7% (inactive)
COc1ccc(/C=C2\CCCC3=C2NC(C)=NC3c2ccc(OC)c(OC)c2)cc1OC (stereo not given) | -72.7% (active)
